Screens (PubChem)
JMJD2A Tudor = JMJD2A Tudor domain (human) inhibition | O75164 | AlphaScreen JMJD2A-Tudor / H3K4me3 peptide binding | Potency, µM (highest dose often 114 µM), inactives show at the top dose activity change, negative = inhibition, hits mostly inhibitors | actives 4.4% (n = 390,000); further: potency means the concentration at half of the fitted maximal effect; on the % scale 0 is the no-effect control and ±100 the full control effect; nearly all actives have a fitted effect of over 50% in size
G9a block = G9a (human) methyltransferase inhibition; G9a H3K9 monomethylation, AlphaScreen, 2 h; Potency, µM (series often up to 102 µM), for the others: at the top dose activity, negative = inhibition, usual class: inhibitors; actives 8.8% (n = 350,000); further: potency means the concentration at half of the fitted maximal effect; on the % scale 0 is the no-effect control and ±100 the full control effect; nearly all actives have a fitted effect of over 75% in size
Target sequence (Q96KQ7 913-1193 limits assumed): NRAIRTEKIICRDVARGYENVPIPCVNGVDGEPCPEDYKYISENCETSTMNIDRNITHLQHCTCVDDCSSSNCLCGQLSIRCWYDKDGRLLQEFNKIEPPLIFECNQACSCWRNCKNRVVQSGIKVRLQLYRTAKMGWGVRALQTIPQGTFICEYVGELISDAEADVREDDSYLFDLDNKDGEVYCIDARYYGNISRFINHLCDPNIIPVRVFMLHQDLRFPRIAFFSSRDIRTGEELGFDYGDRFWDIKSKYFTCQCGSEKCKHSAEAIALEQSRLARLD
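Chemiluminescent proximity detection of H3K9 monomethylation, read after 10 min bead incubation in the dark. Reaction: 20 nM G9a, 500 nM biotin-H3K9 peptide, 20 uM SAM cofactor, 2 h, room temperature, following 15 min enzyme-compound preincubation.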
HP1b chromo inh = blocks HP1-beta chromodomain binding to methylated histone tails. AlphaScreen HP1-beta / biotin-H3K9me3 peptide binding. Potency, µM (doses to about 114 µM), inactives show at the highest dose activity change, negative = inhibition, hits mostly inhibitors. actives 0.56% (n = 390,000). AID 540317; further: potency means the concentration at half of the fitted maximal effect; nearly all actives have a fitted effect of over 70% in size
Target sequence (P83916 whole entry, looked up): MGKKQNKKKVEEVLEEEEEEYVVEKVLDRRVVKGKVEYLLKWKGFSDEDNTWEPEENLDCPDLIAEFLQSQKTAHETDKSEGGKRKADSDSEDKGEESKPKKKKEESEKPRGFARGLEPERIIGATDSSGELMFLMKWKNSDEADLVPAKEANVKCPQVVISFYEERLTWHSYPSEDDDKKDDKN
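Compound inhibition of the preformed complex between 50 nM HP1-beta and 50 nM biotinylated H3K9me3 peptide was read by AlphaScreen. Buffer was PBS pH 7.4 with 0.01% Tween-20. Incubations ran 30 min at room temperature, with 10 ug/mL donor/acceptor beads.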
BAZ2B block = blocks human BAZ2B; Q9UIF8; Potency, µM (titrated, usually from 114 µM), without a hit: top-dose activity change, negative = inhibition, most hits filed as inhibitors; AlphaScreen BAZ2B-H3K14Ac peptide displacement; actives 4.4% (n = 360,000); AID 504333; further: potency means the concentration at half of the fitted maximal effect; on the % scale 0 is the no-effect control and ±100 the full control effect; nearly all actives have a fitted effect of over 60% in size
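AlphaScreen displacement: compounds (up to 110uM) incubated 30 min at room temperature with a preformed 50 nM BAZ2B/50 nM biotinylated H3K14Ac peptide complex in PBS pH 7.4 with Tween-20. Donor and acceptor beads at 10 ug/mL final added, 20 min light-protected before reading.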
PLK1 PBD inh = blocks phosphopeptide binding to human PLK1 polo-box domain; actives 2.8% (n = 360,000); P53350; Plk1 PBD binding of FITC phosphopeptide, fluorescence polarization; Potency, µM, for the others: max response, negative = inhibition, actives largely listed as inhibitors; further: potency means the concentration at half of the fitted maximal effect; series mostly up to about 57 µM; on the % scale 0 is the no-effect control and ±100 the full control effect; nearly all actives have a fitted effect of over 65% in size
PI5P4K alpha inh = blocks human PI5P4K alpha kinase activity; actives 1.2% (n = 330,000); P48426; max response, %; AID 652105; PI5P4Kalpha enzyme, ADP-Glo luminescence, 60 min; stronger effect = lower value; active means max response of -50% or lower; inconclusive means between -30% and -50%; inactive means -30% or higher; further: value at the top dose of about 77 µM; on the % scale 0 is the no-effect control and ±100 the full control effect
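Luminescence from ADP-Glo served as readout of PI5P4Kalpha activity in a qHTS format. Reaction: enzyme, substrate, compound, ATP at 5 microM final, 60 min at RT.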
* = called active by the depositor; ? = inconclusive; / = no result given; ! = a repeat was not active; [ ] = dose if it differs, or a comment. Rows were chosen to be rich in hits. Some 12% of all compounds tested hit in one or more screens of this group. Unless noted, the call rests on the fitted dose curve; in most records, active means well fitted curve in the direction sought with a large enough effect; inconclusive means small, poorly fitted or top-dose-only effect, or another doubt; inactive means no such curve, though single readings can be large; an effect the other way counts as inactive or inconclusive.

SMILES	JMJD2A Tudor	G9a block	HP1b chromo inh	BAZ2B block	PLK1 PBD inh	PI5P4K alpha inh
COc1ccc(CNC(=O)CC(C)S(=O)(=O)c2ccc3c(c2)NC(=O)CO3)cc1 (stereo unspecified)	-15.8%	31.0%	52.9%	-19.5%	23.8µM*	0.5
COC(=O)c1c(-c2cccs2)csc1NC(=O)c1ccc(OC)c(OC)c1	-32.8%	2.82µM*	?	-26.7%	/	/
O=C(CCCc1nc(-c2ccc(Cl)cc2)no1)NC1CCCC1	-7.4%	/	15.9%	-4.9%	-2.3%	7.2
CCCSc1nnc(NC(=O)CSc2sc3c(O)cc(=O)[nH]c3c2C#N)s1	56.2µM*	11.2µM*	-30.2%	39.8µM*	16.8µM*	-72.2*
CC(C)OC(=O)N(C)C[C@@H]1OCc2cnnn2CCCC(=O)N([C@H](C)CO)C[C@H]1C	/	/	/	/	-13.0%	3.0
COc1ccc(C(c2nnnn2Cc2ccccc2)N2CCN(c3ccccc3)CC2)cc1 (stereo unspecified)	-35.4%	-12.7%[12.7 µM]	-0.6%	79.4µM*	-6.1%	6.7
COc1ccc(CNC(=O)COc2cc(O)c3c(c2)OC(C)(C)CC3=O)c(OC)c1	89.1µM*	/	1.7%	9.2%[57.1 µM]	-6.2%	0.2
Cn1cnc([N+](=O)[O-])c1Sc1nc(N)nc2c1ncn2C1CC(O)C(CO)O1 (stereo unspecified)	4.9%	/	47.8%	/	1.7%	-1.0
COc1ccc(CCNC(=O)CCCn2c(=S)[nH]c3cc4c(cc3c2=O)OCO4)cc1OC	/	/	/	/	-5.5%	1.4
O=C(Cc1ccc(F)cc1)N1CCOCC1	-2.8%	-3.0%	26.8%	9.6%	-2.2%	3.7
Cc1ccc(NC(=O)CN(c2ccc(C)cc2)S(=O)(=O)c2cccc3nonc23)cc1	?	50.1µM*	-0.8%	-32.4%	2.6%	3.1
O=C(Oc1ccccc1O)c1cccc2ccccc12	/	44.7µM*	/	-17.4%	/	/
O=C1CC(N2CCN(c3ccc(O)cc3)CC2)C(=O)N1Cc1cccs1 (stereo unspecified)	56.2µM*	-3.0%[12.7 µM]	?	-8.6%	-3.8%	-6.5
CN(C)c1nc(N)c(C#N)c(C#N)c1C#N	-10.4%	/	33.5%	/	26.7µM*	-3.3
CCC1(CC)Cc2ccccc2C(CC(=O)N2CCOCC2)=N1	22.4µM*	39.8µM*	-23.7%	56.2µM*	-7.4%	/
CC1CCCN(CC(O)COc2ccc(Cl)cc2)C1 (stereo unspecified)	-5.4%	9.3%[2.33 µM]	6.8%	1.0%	-9.8%	/
COC(=O)c1ccc2nc(-c3ccc(C)cc3)c(Cc3ccc(C)cc3)n2c1	/	/	/	/	0.7%	1.5
Cc1cc(NC(=O)C2CC(=O)N(c3ccccc3Cl)C2)no1 (stereo unspecified)	-11.6%	16.7%	36.3%	1.1%	-4.9%	-8.5
CN(CC(=O)Nc1cccc(F)c1)C(=O)CCCn1c(=O)oc2ccccc21	-14.6%	6.8%[0.501 µM]	7.1%	-5.3%	-7.7%	0.6
Cc1ccc(-c2csc3nc(CSc4nnc(-c5ccc(Cl)cc5)n4C)[nH]c(=O)c23)cc1	-23.5%	22.4µM*	-2.1%	-0.4%	-18.8%	-25.2
CCN1C(=O)N[C@@H](c2ccccc2)C1=O	/	13.8%[21.5 µM]	/	/	/	/
CSc1ccc(Nc2nn(-c3ccc(OC(F)(F)F)cc3)nc2C(C)=O)cc1	-20.4%	8.4%[59 µM]	4.9%	2.1%	/	/
N#Cc1cccc(NC(=O)N2CC3(CCN(C(=O)c4cnccn4)CC3)C2)c1	/	-1.0%[12.7 µM]	/	/	/	/
COc1ccc(C(NC(=O)/C=C/c2ccco2)c2ccc(OC)c(OC)c2)cc1OC	-26.2%	8.91µM*	-12.5%	?	-11.5%	?
CCc1ccc2c(F)cccc2n1	/	/	/	/	-6.1%	3.7
SMILES	JMJD2A Tudor	G9a block	HP1b chromo inh	BAZ2B block	PLK1 PBD inh	PI5P4K alpha inh
Cc1ccc(OCCCCn2c(CCNC(=O)C3CCCCC3)nc3ccccc32)cc1	0.8%[57.1 µM]	/	11.6%[57 µM]	/	/	/
CC(Sc1nc(-c2ccccc2)cc(C(F)(F)F)n1)C(=O)O (stereo unspecified)	-22.6%[11.4 µM]	6.4%	?	-3.8%	26.7µM*	13.7
c1cncc(-c2nn3c(Cn4cnc5ccccc54)nnc3s2)c1	89.1µM*	?	?	-7.5%	4.74µM*	/
Cc1ccc2[nH]c(=S)cc(C)c2c1	-13.9%	-24.0%[59 µM]	37.3%	3.7%	5.97µM*	-4.6
COc1ccc(CCn2c(-c3ccc(C(C)(C)C)cc3)n[nH]c2=S)cc1OC	17.8µM*	?	-31.3%	-15.7%	37.7µM*	-3.4
Brc1ccccc1OCCN1CCCC1	20µM*	/	79.4µM*	/	-0.5%	9.5
CCc1nnc(NS(=O)(=O)c2ccc(N/C=C\C(=O)c3ccc(C)cc3)cc2)s1	?	-31.5%[59 µM]	19.0%	?	?	-18.9
COCc1cc(C)nc(OCC(=O)N/N=C/c2ccccc2O)c1C#N	-14.8%	47.4%	34.3%	79.4µM*	4.3%	-0.7
COC(=O)C1=CN(c2ccc(OC)cc2)C(N)=C(C#N)C1c1ccccc1F (stereo unspecified)	/	/	/	/	6.6%	0.4
CC1CCC(NC(=S)NCCN(C)C)CC1 (stereo unspecified)	7.94µM*	39.8µM*	3.2%	50.1µM*	-3.1%	-6.6
CCn1c(Cc2cccc3ccccc23)nnc1SCC(=O)Nc1nccs1	79.4µM*	10µM*	26.1%	5.6%	-0.6%	3.3
O=C1C(Cl)=C(Nc2ccc(O)cc2)C(=O)c2ccccc21	?	11.2µM*	?	?	-9.0%	-5.4
CC1CCCN(C(=O)CCCn2c(=S)[nH]c3ccccc3c2=O)C1 (stereo unspecified)	-14.9%	44.7µM*	29.6%	2.9%	-11.8%	/
C[n+]1cccc(CNC(=O)/C=N/O)c1	?	39.8µM*	9.9%	56.2µM*	0.4%	7.4
O=S(=O)(c1ccccc1)N1CCCCC1CCc1ccccc1 (stereo unspecified)	111.0%	/	154.0%	/	1.9%	5.3
O=C(N/C(=C\c1ccccc1)C(=O)N1CCCCC1)c1ccco1	2.1%	-6.6%	17.6%	-0.3%	0.2%	-0.5
CCCc1ncc(CN2CCC(C(=O)Nc3cccc(-c4cscn4)c3)CC2)cn1	-24.7%	0.2%	29.4%	-14.3%[57.1 µM]	-22.3%	-3.8
COc1ccccc1NC(=O)CSC1=Nc2ccccc2C2=NC(CCC(=O)NCc3ccco3)C(=O)N12 (stereo unspecified)	-25.0%	5.1%[59 µM]	10.8%	-18.4%	/	/
